This is a sample that favours compounds with a hit; in the whole collection about 19% have one here.
DT40 TDP1 CPT: growth inhibition of DT40 Tdp1-/-;hTDP1 cells with camptothecin (screen for TDP1 inhibitors); chicken DT40 Tdp1-/-;hTDP1 cells + 20 nM CPT, ATP luminescence, 48 h; Potency, µM (top dose mostly 46.2 µM), for the others: top-dose activity change, negative = growth inhibition, usual class: inhibitors; 420,000 compounds, 12% hits; AID 686979; note: potency is the fitted concentration of half-maximal effect; nearly all actives have a fitted effect of over 55% in size
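Chicken DT40 Tdp1-/- cells stably complemented with human TDP1 were seeded at 400 cells/well in medium containing 20 nM camptothecin, exposed to pin-transferred compounds, and grown at 37 °C for at least 48 hr. Viability was read as ATP luminescence.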
IL-1B inflam inh: inflammasome signaling inhibition, IL-1 beta readout. THP-1 LPS/ATP IL-1B secretion, AlphaLISA, 16 h; stronger effect = lower value. activity change, % at 57.5 µM. 360,000 compounds, 4.7% hits. AID 743279; in the data active = activity change below about -50%; inconclusive = mostly about -30% to -49%
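THP-1 cells pretreated 1 hr with compounds (up to 57.5 uM final), then stimulated with LPS (250 ng/mL final) plus ATP (1.25 mM final); secreted IL-1B measured by AlphaLISA after 16 hr, decreased signal indicating inhibition.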
TDP1 cell noCPT: qHTS for Inhibitors of human tyrosyl-DNA phosphodiesterase 1 (TDP1): qHTS in cells in absence of CPT | DT40 Tdp1-/- hTDP1 cells, no CPT, ATP luminescence, 48 h | Potency, µM (top dose mostly 46.2 µM), inactives show at the highest dose activity change, negative = growth inhibition, usual class: inhibitors | 420,000 compounds, 15% hits | AID 686978, 2013; note: potency is the fitted concentration of half-maximal effect; nearly all actives have a fitted effect of over 55% in size
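Seeded 400 DT40-hTDP1 cells/well (vehicle DMSO, no 20 nM CPT); pinned compounds; ≥48 hr at 37 °C; CellTiter-Glo luminescence as viability measure.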
HT1080-NT tox: kills 2HG-producing HT-1080-NT fibrosarcoma cells | HT-1080-NT fibrosarcoma viability, CellTiter-Glo ATP luminescence, 48 h | Potency, µM (highest dose often 46.1 µM), inactives show at the top dose activity, negative = less viability, most hits filed as cytotoxic | 360,000 compounds, 1.6% hits | AID 686970;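 note: NT is the 2HG producing partner of a matched IDH1 knockdown line; potency is the fitted concentration of half-maximal effect; 0% = DMSO-treated cells and -100% = media-only wells without cells; nearly all actives have a fitted effect of over 55% in size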
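Toxicity toward the 2HG-producing NT line was scored as %Activity, normalised to DMSO and no-cell wells, from CellTiter-Glo luminescence after 48 hours' treatment.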
HT1080 IDH1KD tx: toxicity to HT-1080 IDH1 knockdown cells (counter line). HT-1080 IDH1 knockdown viability, ATP luminescence, 48 h. Potency, µM (titrated, usually from 46.1 µM), for inactives: at the highest dose activity, negative = toxicity, actives largely listed as cytotoxic. 360,000 compounds, 2% hits. AID 686971;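 note: potency is the fitted concentration of half-maximal effect; 0% = DMSO wells and -100% = cell-free medium wells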
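HT-1080-IDH1KD cells (IDH1 knocked down), 750/well in RPMI with 5% FBS, treated with compound 48 h at 37 degrees C. Viability by CellTiter-Glo luminescence, normalised to DMSO and no-cell wells; concentration-response curves classed.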
ELG1 DNA repair: ELG1-dependent DNA repair inhibition; HEK293T ELG1-luciferase reporter, luminescence, 16 h; DNA damage induced by 5-fluorouridine; Potency, µM (doses to about 46.1 µM), for the others: at the highest dose activity change, negative = inhibition, usual class: inhibitors; 330,000 compounds, 2.3% hits; AID 504467; note: potency is the fitted concentration of half-maximal effect; nearly all actives have a fitted effect of over 55% in size
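5-Fluorouridine DNA damage + compound/DMSO, 2,000 cells/well, 16 h, 37 °C/5% CO2. ONE-Glo, 30 min RT, luminescence. Readout = decrease in reporter signal.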
Numbers without * were called inactive. Unless noted, calls come from the whole dose curve; as a rule, active = well fitted curve in the direction sought with a large enough effect; inconclusive = small, poorly fitted or top-dose-only effect, or another doubt; inactive = no such curve, though single readings can be large; an effect the other way counts as inactive or inconclusive. Unless noted, % is set by controls: 0 for no effect and ±100 for the full control effect.

What do the screens show for `COc1cc2[nH]c(C(=O)Nc3ccc4c(c3)OCCO4)cc2c(OC)c1OC`?
DT40 TDP1 CPT: 16µM*; IL-1B inflam inh: -91*; TDP1 cell noCPT: inconclusive; HT1080-NT tox: -29%; HT1080 IDH1KD tx: -26%; ELG1 DNA repair: -4%

Results for Cc1ccccc1OCCC(=O)Nc1ccc(S(=O)(=O)N2CCCC2)cc1 ?
DT40 TDP1 CPT: 21µM*; IL-1B inflam inh: 23; TDP1 cell noCPT: 15µM*; HT1080-NT tox: -15%; HT1080 IDH1KD tx: -21%

What do the screens show for `O=C(CNC(=O)c1ccccc1F)N/N=C/c1ccc2c(c1)OCO2`?
DT40 TDP1 CPT: 0%; IL-1B inflam inh: 33; TDP1 cell noCPT: 0%; HT1080-NT tox: -13%; HT1080 IDH1KD tx: -13%; ELG1 DNA repair: inconclusive

Results for O=C(NCCc1ccccc1)c1cc2sccc2n1Cc1ccc(F)cc1 ?
DT40 TDP1 CPT: -26%; TDP1 cell noCPT: -29%

How did C[C@H](NC(=O)c1nc[nH]c1C(=O)NC(c1ccccc1)c1ccccc1)C(=O)OCc1ccccc1 do in these assays?
DT40 TDP1 CPT: 23µM*; IL-1B inflam inh: 4; TDP1 cell noCPT: 23µM*; HT1080-NT tox: inconclusive; HT1080 IDH1KD tx: -10%; ELG1 DNA repair: -5%

What do the screens show for `COCC(=O)N1CCC2(CCCN(c3ccncc3)C2)CC1`?
DT40 TDP1 CPT: -4%; TDP1 cell noCPT: 3%

Results for O=C(NC1CCNCC1)C1CCCCC1 ?
DT40 TDP1 CPT: 0%; IL-1B inflam inh: 16; TDP1 cell noCPT: 0%; HT1080-NT tox: 6%; HT1080 IDH1KD tx: 9%; ELG1 DNA repair: 6%

How did O=S(=O)(CCSc1nc2ccccc2s1)c1nc2ccccc2s1 do in these assays?
DT40 TDP1 CPT: 6.5µM*; IL-1B inflam inh: -100*; TDP1 cell noCPT: 3.7µM*; HT1080-NT tox: 21µM*; HT1080 IDH1KD tx: 21µM*; ELG1 DNA repair: inconclusive

What do the screens show for `c1ccc(CNc2nc3ccccc3c3nc(-c4ccccc4)nn23)cc1`?
DT40 TDP1 CPT: inconclusive; TDP1 cell noCPT: 2.6µM*

Results for O=C(O)c1ccc(Nc2nc(-c3ccccc3)nc3ccccc23)cc1 ?
DT40 TDP1 CPT: 23µM*; IL-1B inflam inh: 10; TDP1 cell noCPT: 21µM*; HT1080-NT tox: -27%; HT1080 IDH1KD tx: -16%; ELG1 DNA repair: -11%

Results for Cc1cccc(C)c1NC(=O)C1C(c2ccc3c(c2)OCO3)=Nc2ccccc2N1C(=O)c1ccccn1 (centres undefined) ?
DT40 TDP1 CPT: inconclusive; IL-1B inflam inh: 40; TDP1 cell noCPT: 21µM*; HT1080-NT tox: -11%; HT1080 IDH1KD tx: -8%

What do the screens show for `CC1C(=O)NN=C1C(=O)N/N=C/c1ccco1` (centres undefined)?
DT40 TDP1 CPT: inconclusive; IL-1B inflam inh: 0; TDP1 cell noCPT: inconclusive; HT1080-NT tox: -4%; HT1080 IDH1KD tx: 18%; ELG1 DNA repair: 12%

Results for COc1cc(NC(=O)C2=CC(c3cccs3)=NS(=O)(=O)N2C)cc(OC)c1OC ?
DT40 TDP1 CPT: inconclusive; IL-1B inflam inh: 17; TDP1 cell noCPT: inconclusive; HT1080-NT tox: 6%; HT1080 IDH1KD tx: 0%; ELG1 DNA repair: inconclusive

Results for Cc1ccc(-n2nnc3c(sc4nc(C)c(C)cc43)c2=O)cc1Cl ?
DT40 TDP1 CPT: -10%; TDP1 cell noCPT: -2%

What do the screens show for `Cc1ccc(NC(=O)CC2Nc3cccc4cccc(c34)NC2=O)cc1` (centres undefined)?
DT40 TDP1 CPT: inconclusive; TDP1 cell noCPT: 6.5µM*

Results for Cc1cc(O)ccc1Nc1cc(-c2cccc(N)c2)ncn1 ?
DT40 TDP1 CPT: -16%; IL-1B inflam inh: inconclusive; TDP1 cell noCPT: -22%; HT1080-NT tox: 9%; HT1080 IDH1KD tx: 17%

Results for CCc1ccccc1-n1c(N)c(C(=O)OC)c2nc3ccccc3nc21 ?
DT40 TDP1 CPT: -19%; TDP1 cell noCPT: inconclusive

Results for Cc1ccccc1NN=Nc1nc2c([nH]1)c(=O)n(C)c(=O)n2C ?
DT40 TDP1 CPT: -17%; IL-1B inflam inh: -2; TDP1 cell noCPT: -19%; HT1080-NT tox: -5%; HT1080 IDH1KD tx: -7%; ELG1 DNA repair: 2%

Results for O=C(C1CCCC1)N1CCN=C1SCc1cccc([N+](=O)[O-])c1 ?
DT40 TDP1 CPT: 5%; IL-1B inflam inh: -29; TDP1 cell noCPT: inconclusive; HT1080-NT tox: -7%; HT1080 IDH1KD tx: -3%; ELG1 DNA repair: -22%

What do the screens show for `COCCn1c(=O)c(-c2cn(C)c3ccccc23)nc2cnc(Oc3ccccc3)nc21`?
DT40 TDP1 CPT: 6%; TDP1 cell noCPT: -10%

How did CCCNC(=O)C1(C)CCCN(Cc2cc(-c3ccccc3)n(C)n2)C1 (centres undefined) do in these assays?
DT40 TDP1 CPT: 16µM*; IL-1B inflam inh: -25; TDP1 cell noCPT: inconclusive; HT1080-NT tox: 17%; HT1080 IDH1KD tx: 7%

What do the screens show for `CCCN(CCC)CCCNC(=O)c1nn(C)c2c1CS(=O)(=O)c1ccccc1-2`?
DT40 TDP1 CPT: 8%; TDP1 cell noCPT: -3%

Results for CS(=O)(=O)N1CCC(C(=O)Nc2cc(Cl)cc(Cl)c2)CC1 ?
DT40 TDP1 CPT: -17%; IL-1B inflam inh: inconclusive; TDP1 cell noCPT: inconclusive; HT1080-NT tox: -5%; HT1080 IDH1KD tx: -5%; ELG1 DNA repair: -14%

Screening results as filed in PubChem BioAssay.
